Screening data as filed in PubChem BioAssay.
Most compounds without a hit are left out; they make up all but 27% or so of the library.
CYP2C19 inh – human CYP2C19 inhibition | CYP2C19 Supersomes, luciferin-H EGE luminescence, 30 min | inhibition, % at 5 µM | 96,000 tested, 21% active | AID 778;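 active = CYP2C19 inhibition above a set limit at 5 µM in the primary screen, cut at about 50% in these data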;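 note: plate controls were negative control wells for no effect and 2.5 mM tranylcypromine positive control for full effect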
Target sequence (P33261 whole entry, looked up): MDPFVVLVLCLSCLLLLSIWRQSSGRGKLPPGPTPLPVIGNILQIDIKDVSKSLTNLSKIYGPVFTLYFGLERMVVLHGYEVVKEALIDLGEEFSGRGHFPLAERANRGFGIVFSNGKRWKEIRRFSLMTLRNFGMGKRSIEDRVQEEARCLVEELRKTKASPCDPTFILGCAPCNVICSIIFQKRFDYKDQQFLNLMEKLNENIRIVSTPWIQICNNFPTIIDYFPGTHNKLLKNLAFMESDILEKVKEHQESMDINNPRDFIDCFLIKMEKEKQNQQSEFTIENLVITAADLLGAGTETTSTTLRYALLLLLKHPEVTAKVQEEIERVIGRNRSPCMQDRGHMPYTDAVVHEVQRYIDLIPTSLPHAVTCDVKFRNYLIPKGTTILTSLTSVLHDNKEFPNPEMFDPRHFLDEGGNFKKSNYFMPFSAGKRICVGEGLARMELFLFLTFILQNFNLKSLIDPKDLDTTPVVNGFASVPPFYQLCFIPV
Cav3 T inh – inhibitors of human Cav3.2 T-type calcium channel. O95180. Cav3.2-expressing cells, Fluo-4 calcium fluorescence FDSS; hits give low values. B-score at 10 µM. 100,000 tested, 4% active. AID 449739;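 active = single-dose well whose peak fluorescence ratio is a statistical outlier from its plate by either plate-standardised score or position-corrected B-score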
CYP2C19 act – activators of human cytochrome P450 2C19. recombinant CYP2C19, luciferin-H EGE luminescence; hits give high values; 0 = fully inhibited enzyme, 1 = untreated enzyme. activation factor at 5 µM. 96,000 tested, under 10 active;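 active = activation factor of at least 2 at 5 µM in the primary screen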;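 note: 0 = wells with 2.5 mM tranylcypromine and 1 = vehicle-only wells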
CYP2C9 inhib – inhibitors of human CYP2C9. inhibition, % at 5 µM. CYP2C9 Supersomes, luciferin-H conversion, luminescence. 96,000 tested, 20% active;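 active = blocking of liver enzyme CYP2C9 beyond about 50% at 5 µM, limit read from the data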
CYP2C9 act – CYP2C9 (human) activation; activation factor at 5 µM; 96,000 tested, 1.4% active; recombinant CYP2C9, luciferin-H conversion, luminescence; hits give high values; factor 1 = untreated enzyme, 0 = blocked;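 active = activation factor of 2 or more for CYP2C9 at a 5 µM dose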;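 note: 0 = sulfaphenazole-blocked wells and 1 = vehicle-only wells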
* marks the source's active call; other numbers are inactive results; · = no result given.

SMILES	CYP2C19 inh	Cav3 T inh	CYP2C19 act	CYP2C9 inhib	CYP2C9 act
COc1ccc(C2(C(=O)N3CCCC3)CCOCC2)cc1OC	2	0.86	1	6	0.9
CCc1cc2c(NCCO)ncnc2s1	-13	-0.079	1.1	-5	1.1
COc1ccc(Cn2c(=O)oc3ccc(C)cc32)cc1OC	98*	-0.53	0	79*	0.2
COCCN(CCOC)Cc1c(C)[nH]c2c(C)c(C)ccc2c1=O	9	0.45	0.9	14	0.9
COC(=O)c1ccc(C2C(C(=O)Nc3ccc(C)cc3C)=C(C)Nc3ncnn32)cc1 (configuration not stated)	62*	0.21	0.4	25	0.7
Cc1ccc(-n2c(=O)cc(NCc3cccnc3)[nH]c2=O)cc1	11	1	0.9	8	0.9
CCOc1ccc(C(=O)N2CCSC2=S)cc1	·	-0.71	·	·	·
CN(C)C(=O)CSc1nnc(Cc2ccccc2)n1Cc1ccco1	·	-0.077	·	·	·
N#CCSc1n[nH]c2nc3c(c(=O)n12)C1(CCCC1)Cc1ccccc1-3	-6	-0.67	1.1	39	0.6
CCc1ccc(N(CC)C(=O)c2ccc3c(Cl)c4c(nc3c2)CCC4)cc1	·	-3.2*	·	·	·
COc1cc(NC(=O)Cn2ncc3c2-c2ccccc2OC3)cc(OC)c1OC	55*	0.52	0.5	40	0.6
CCNC(=O)NC(=O)C(C)SCc1ccccc1C (configuration not stated)	67*	-0.025	0.3	44	0.6
COC(=O)c1ccc(C2CC(=O)Nc3cc(OC)c(OC)c(OC)c32)cc1 (configuration not stated)	93*	0.27	0.1	88*	0.1
COc1cc(NS(=O)(=O)c2ccc(NC(=O)COc3ccc(C)cc3C)cc2)nc(OC)n1	1	0.87	1	69*	0.3
Cc1cc(C)cc(OCC(=O)OCC(=O)c2c(N)n(C)c(=O)n(C)c2=O)c1	30	-0.21	0.7	-1	1
COC(=O)C1=C(C(=O)OC)SC(=C2C(=S)C(C)(C)N(C(=O)C(C)C)c3ccccc32)S1	40	-0.32	0.6	95*	0.1
COc1ccc(NC(=O)CSc2nc(NS(=O)(=O)c3ccccc3)cc(=O)[nH]2)cc1	1	-0.83	1	17	0.8
Cc1cc(C)n(C(=O)CNC(=O)c2cccs2)n1	18	1.2	0.8	13	0.9
O=C(O)c1cnc(-c2ccccc2)nc1Sc1ccc(Cl)cc1	4	-3.3	1	61*	0.4
Cc1cccc(NC(=O)CNc2cc(C)ccc2C)c1	84*	-5.8*	0.2	26	0.7
O=C(Nc1ccc2nn(-c3ccccc3)nc2c1)c1cccs1	-14	0.048	1.1	-2	1
CCCC1Cc2nc(N3CCCCC3)c(C#N)cc2CO1 (configuration not stated)	73*	-0.53	0.3	86*	0.1
Cc1cc(NC(=O)CCC(=O)N(c2ccccc2)C(C(=O)NC2CCCC2)c2ccccc2)no1 (configuration not stated)	·	-0.68	·	·	·
CN1CCN(C(=O)c2cccc(S(=O)(=O)N3CCCCC3)c2)CC1	-3	0.071	1	2	1
Cc1cccc(-c2cc(C(=O)Nc3ccc4c(c3)OCCO4)c3ccccc3n2)c1	23	·	0.8	60*	0.4
SMILES	CYP2C19 inh	Cav3 T inh	CYP2C19 act	CYP2C9 inhib	CYP2C9 act
O=C(O)c1cc(S(=O)(=O)NCc2ccco2)c(Cl)cc1Cl	-12	-2.8	1.1	-11	1.1
Cc1ccc(C(=O)N2CCN(c3ccc(C(F)(F)F)cn3)CC2)cc1	22	-0.002	0.8	17	0.8
COC(=O)c1cccc(NC(=O)Nc2ccc(Cl)c(Cl)c2)c1	3	1.3	1	14	0.9
CN(c1ccccc1C(=O)Nc1cccc(Cl)c1Cl)S(C)(=O)=O	65*	1	0.4	28	0.7
COc1cccc(-c2nc(CS(=O)CC(=O)NC3CCCC3)c(C)o2)c1 (configuration not stated)	30	-1	0.7	57*	0.4
COc1ccc(CNc2nc3c(c(=O)n(Cc4ccc(Cl)cc4)c(=O)n3C)n2C)cc1	14	-7.5*	0.9	13	0.9
CCN(CC)C(=O)CSc1nc2ccc(NC(=O)CSc3nccn3C)cc2s1	·	0.4	·	·	·
CCC(c1nnc(SCC(=O)NCCc2ccc(Cl)cc2Cl)o1)N(C)C (configuration not stated)	79*	-0.053	0.2	58*	0.4
COc1ccc(Oc2ccccc2/C=N/O)cc1	70*	-1.4	0.3	-18	1.2
CCOc1ccc(OCC)c(NS(=O)(=O)c2ccc3c(c2)n(C)c(=O)c(=O)n3C)c1	15	·	0.9	13	0.9
COc1cccc(N2C(=O)C(c3ccccc3)=C(c3nc4ccccc4s3)C2NC(C)=O)c1 (configuration not stated)	56*	·	0.4	51*	0.5
COc1ccc(C2c3c(oc4ccc(Cl)cc4c3=O)C(=O)N2Cc2ccco2)cc1OC (configuration not stated)	5	0.82	0.9	18	0.8
Cc1ccsc1CN1CCN(c2ccccn2)CC1	93*	·	0.1	70*	0.3
Cc1nc(NC(=O)c2cc3c(s2)CCCCC3)sc1C(=O)N(C)C	34	0.091	0.7	56*	0.4
Cc1ccnc(NS(=O)(=O)c2ccc(NC(=O)C34CC5CC(CC(C5)C3)C4)cc2)n1	-4	0.34	1	12	0.9
CCC1CCCCN1CCCNC(=O)COc1cc(=O)n(C)c2ccccc12 (configuration not stated)	-4	0.34	1	3	1
Cc1ccc(-n2c(SCC(=O)OC(C)C)nnc2-c2ccccn2)cc1	51*	-0.22	0.5	-2	1
COC(C/C=C\[C@H](O)COCc1ccccc1)OC	·	0.46	·	·	·
COc1cccc(NC(=O)[C@@H]2CCCN2C(=O)C2CCN(S(=O)(=O)c3ccc(C)cc3)CC2)c1	8	-0.043	0.9	25	0.8
CN1C(=O)C(O)(CC(=O)c2ccccc2O)c2cc(Br)ccc21 (configuration not stated)	97*	-0.25	0	92*	0.1
CC(C)=C1C(=O)NN(c2ccc(F)c(Cl)c2)C1=O	-4	0.074	1	-2	1
O=C(COc1ccc(Br)cc1Br)NC(=S)N1CCCc2ccccc21	-9	-2.9	1.1	77*	0.2
CC1=NN(c2ccccc2)C(=O)/C1=C\c1c(C)[nH]n(-c2ccccc2)c1=O	-5	-0.05	1	51*	0.5
